# Test system: EPHA2
# Details: concentration: 1 μM, replicates: in singlicate; n = 1
# 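Also: KINOMEscan kinase panel screen.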
row,Compound,%Inh
1,COc1cc2c(cc1OC[C@@H](O)CO)ncc1c3ccc(C#N)cc3[nH]c21,0%
2,COc1ccc(Nc2ncc(C#N)c(Nc3ccccc3C(N)=O)n2)cc1N1CCN(C)CC1.Cl [GSK1558669],80%
3,Cc1cccc(-c2nc(-c3ccc(S(C)(=O)=O)cc3)sc2-c2ccncc2)c1,10%
4,COc1cc(Nc2nccc(N3CCC(NC(=O)c4cccc(NC(C)=O)c4)C3)n2)cc(OC)c1OC (stereo not drawn) [GSK1379754],0%
5,Cc1ccc(NC(=O)c2ccnc(N3CCN(C)CC3)c2)cc1-c1ccc(C(=O)NCC2CC2)cc1 [GW775604],0%
6,CSc1ccc(-c2cc3ncnc(SCC(=O)O)c3s2)cc1,0%
7,c1ccc(-c2cc(-c3c[nH]nc3-c3ccccn3)ccn2)cc1 [GW576604],0%
8,O=C(Nc1n[nH]c2cc(-c3cccc(F)c3)ccc12)C1CC1 [SB-735464],0%
9,Cc1c(Cn2c(C)nn3c(=O)cc(N4CCOC(C)C4)nc23)cccc1C(F)(F)F (stereo not drawn) [GSK2344444],5%
10,Cc1nnc(-c2ccc3ncc(-c4ccc(S(C)=O)cc4)n3c2)o1 (stereo not drawn),0%
11,CN(C(=O)c1ccc(-c2cc(-c3c[nH]nc3-c3ccccn3)ccn2)cc1)C1CCOCC1 [GW810083],0%
12,Fc1ccc(-c2ncn(CCCN3CCOCC3)c2-c2ccccn2)cc1 [SB-211742],31%
13,COc1cc2c(cc1OCCN1CCN(C)CC1)ncc1c3ccc(C#N)cc3[nH]c21,0%
14,O=C(c1ccc(-c2cc(-c3c[nH]nc3-c3ccccn3)ccn2)cc1)N1CCOCC1 [GW812171],0%
15,CC(=O)Nc1ccc(COc2ccc(Nc3ccnc4cc(-c5ccccn5)ccc34)cc2)cc1.Cl [GW440148],0%
16,O=C(NOCC1CC1)c1ccc(F)c(F)c1Nc1ccc(I)cc1Cl,0%
17,COc1ccc(Nc2nccc(N3CCC(NC(=O)Nc4cc(C)ccc4C)C3)n2)cc1 (stereo not drawn) [GSK1379741],0%
18,Cc1ccc(C(=O)NCC(N)=O)cc1-n1c(C)cc(OCc2ccc(F)cc2F)c(Br)c1=O,40%

row,Compound,%Inh
1,Cl.Nc1ncnc2occ(-c3ccc(NC(=O)Nc4cc(C(F)(F)F)ccc4F)cc3)c12 [SB-707548],97.5%
2,Nc1nc(-c2ccc3c(N)n[nH]c3c2)cc(N2CCCC2)n1 [GSK2227430],12%
3,CN(C1=C(c2ccccc2)C(=O)NC1=O)c1ccccc1 [SB-334860],1%
4,CN1c2ccc(CNc3ccc(F)cc3)cc2-c2c(cnn2C)S1(=O)=O,9%
5,COc1ccc(S(=O)(=O)NC2CCN(c3cc(C)nc(Nc4cccc(C#N)c4)n3)CC2)cc1.O=C(O)C(F)(F)F [GSK1653539],0%
6,O=c1cc(N2CCOCC2)nc2n(Cc3cccc(Cl)c3Cl)c(C3CC3)nn12 [GSK2358994],0%
7,N#Cc1ccc(-c2cc(-c3c[nH]nc3-c3ccccn3)ccn2)cc1 [GW693028],2%
8,O=C(Nc1cccc(-c2nn3ncccc3c2-c2ccnc(Nc3cccc(C(F)(F)F)c3)n2)c1)c1c(F)cccc1F [GSK299495],0%
9,CCc1ccnc(/C=C/c2n[nH]c3cc(Sc4ccccc4C(=O)NC)ccc23)c1,0%
10,Cl.Cl.Cl.Fc1ccc(-c2ncn(C3CCNCC3)c2-c2ccnc(Nc3ccccc3)n2)cc1 [SB-238039],0%
11,Nc1nccc(-c2c(-c3ccc(F)cc3)ncn2C2CCN(CC(F)(F)F)CC2)n1 [SB-236560],0%
12,Cc1cn2c(=O)cc(N3CCOCC3)nc2n1Cc1cccc(Cl)c1Cl [GSK2334006],21%
13,COc1ccc(COc2cc(-n3cnc4ccccc43)sc2C(N)=O)cc1 [GSK1024304],0%
14,Fc1ccc(-c2ncn(CCCN3CCOCC3)c2-c2cccnc2)cc1 [SB-211743],0%
15,CN1c2ccc(NCc3ccc(F)cc3)cc2-c2c(cnn2C)S1(=O)=O,12%
16,O=C(NCCNc1ccnc(Nc2ccc(F)cc2)n1)c1cc2ccccc2s1 [GSK1379874],30%
17,Cc1cccc(-c2nc(Nc3ccc4ncsc4c3)c3ccccc3n2)n1 [GW867588],0%
18,NCC(NC(=O)c1cc(-c2cn[nH]c2)c(-c2ccnc3[nH]ccc23)s1)c1ccccc1.O=C(O)C(F)(F)F.O=C(O)C(F)(F)F (stereo not drawn) [GSK1325775],0%

# Source: PMC5540273 (PLoS ONE, 2017)
